# TDP1 cell CPT = growth inhibition of DT40 Tdp1-/-;hTDP1 cells with camptothecin (screen for TDP1 inhibitors). chicken DT40 Tdp1-/-;hTDP1 cells + 20 nM CPT, ATP luminescence, 48 h. Potency, µM (top dose mostly 46.2 µM), actives largely listed as inhibitors. 12% of 420,000 active. AID 686979; note: nearly all actives have a fitted effect of over 55% in size
#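 Cell growth measured by CellTiter-Glo luminescence after a minimum 48 h, 37 C compound exposure with 20 nM CPT in Tdp1-knockout DT40 cells stably expressing hTDP1, seeded 400/well; qHTS titration format.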
# IL1B secr inh = blocks inflammasome-driven IL-1 beta release | THP-1 LPS/ATP IL-1B secretion, AlphaLISA, 16 h; stronger effect = lower value | activity change, % at 57.5 µM | 4.7% of 360,000 active; in the data active = activity change below about -50%; inconclusive = mostly about -30% to -49%
#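 THP-1 cells pretreated 1 hr with compounds (up to 57.5 uM final), then stimulated with LPS (250 ng/mL final) plus ATP (1.25 mM final); secreted IL-1B measured by AlphaLISA after 16 hr, decreased signal indicating inhibition.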
# Six1-Eya2 inh = Six1/Eya2 interaction inhibition. Q15475+O00167. AID 651725. AlphaScreen GST-Six1/His-Eya2 binding, biochemical; stronger effect = lower value. 0.56% of 360,000 active. activity change, % (test concentration not listed); in the data active = activity change below about -65%; inconclusive = mostly about -30% to -63%
# Target sequence (O00167 whole entry, looked up): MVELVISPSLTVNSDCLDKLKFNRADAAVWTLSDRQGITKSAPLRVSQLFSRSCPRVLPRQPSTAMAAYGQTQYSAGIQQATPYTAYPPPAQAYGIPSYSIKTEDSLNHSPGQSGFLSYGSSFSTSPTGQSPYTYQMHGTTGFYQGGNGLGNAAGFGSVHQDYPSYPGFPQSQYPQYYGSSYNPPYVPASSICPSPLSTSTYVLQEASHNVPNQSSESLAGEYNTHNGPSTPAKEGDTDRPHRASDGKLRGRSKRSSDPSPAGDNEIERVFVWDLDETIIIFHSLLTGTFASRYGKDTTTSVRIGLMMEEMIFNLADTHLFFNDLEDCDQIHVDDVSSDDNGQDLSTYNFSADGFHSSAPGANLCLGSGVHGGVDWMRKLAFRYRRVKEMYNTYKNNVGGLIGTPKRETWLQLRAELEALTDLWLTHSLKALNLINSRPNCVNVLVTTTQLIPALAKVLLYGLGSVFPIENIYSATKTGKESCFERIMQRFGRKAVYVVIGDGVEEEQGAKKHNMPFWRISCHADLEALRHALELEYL
# Target sequence (Q15475 whole entry, looked up): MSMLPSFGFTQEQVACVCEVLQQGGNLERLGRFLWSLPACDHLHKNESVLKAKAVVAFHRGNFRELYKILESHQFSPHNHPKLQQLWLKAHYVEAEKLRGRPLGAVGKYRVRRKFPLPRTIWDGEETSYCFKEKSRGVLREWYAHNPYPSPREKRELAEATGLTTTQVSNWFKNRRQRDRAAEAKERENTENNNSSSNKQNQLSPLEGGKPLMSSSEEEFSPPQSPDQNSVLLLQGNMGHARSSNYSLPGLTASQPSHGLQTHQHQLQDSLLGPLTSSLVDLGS
#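 AlphaScreen with GST-Six1 and His-Eya2 (5X mix: 250 nM and 500 nM), glutathione donor and nickel acceptor beads; buffer 50 mM Tris pH 8.0, 300 mM NaCl, 1 mM TCEP; 1 h at 37 C in the dark.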
# TDP1 inh = inhibitors of human tyrosyl-DNA phosphodiesterase TDP1; Q9NUW8; recombinant TDP1, AlphaScreen DNA substrate cleavage; Potency, µM (doses to about 130 µM), actives largely listed as inhibitors; 0.28% of 350,000 active; note: nearly all actives have a fitted effect of over 40% in size
#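 Compounds were preincubated with Tdp1 (1 nM final) for 15 min at room temperature before substrate (15 nM final) started a 5 min reaction; beads (10 ug/ml final) were then added for 10 min before AlphaScreen detection.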
# CtBP-E1A blk = inhibitors of CtBP/E1A interaction; activity change, % (concentration not given with the values); 0.49% of 340,000 active; AlphaScreen GST-E1A/His-CtBP binding, 1536-well; stronger effect = lower value; AID 651724; in the data active = activity change below about -65%; inconclusive = mostly about -30% to -63%
#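 Homogeneous bead-based format: GST-tagged E1A captured on glutathione donor beads, His-tagged CtBP on nickel acceptor beads; compounds precede bead addition by 2 h at 37 °C.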
# TDP1 cell noCPT = qHTS for Inhibitors of human tyrosyl-DNA phosphodiesterase 1 (TDP1): qHTS in cells in absence of CPT; AID 686978, 2013; 15% of 420,000 active; DT40 Tdp1-/- hTDP1 cells, no CPT, ATP luminescence, 48 h; Potency, µM (titrated, usually from 46.2 µM), most hits filed as inhibitors; note: nearly all actives have a fitted effect of over 55% in size
#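 Camptothecin absent (DMSO only). Human TDP1-complemented DT40 knockout cells, 400 cells/well, 37 °C for minimum 48 hr; ATP measured via CellTiter-Glo, 30 min dark incubation, luminescence.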
# A number is an active result; – = inactive; ? = inconclusive; · = no result shown; ! = repeats disagree. Shown are actives, neighbours in structure and some others; about 18% of the full set was active somewhere. Unless noted, calls come from the whole dose curve; as a rule, active = well fitted curve in the direction sought with a large enough effect; inconclusive = small, poorly fitted or top-dose-only effect, or another doubt; inactive = no such curve, though single readings can be large; an effect the other way counts as inactive or inconclusive.
SMILES,TDP1 cell CPT,IL1B secr inh,Six1-Eya2 inh,TDP1 inh,CtBP-E1A blk,TDP1 cell noCPT
CSC(=NC#N)N1CCN(c2c(C)cccc2C)CC1,?,–,–,–,–,?
O=C1OCC2=C1C(c1ccc(F)cc1)c1cc3c(cc1N2)OCO3 (centres undefined),0.16µM,–,–,–,–,0.033µM
O=C(c1cccc(-c2cccc3nccn23)c1)N1CCOCC1,?,–,–,·,–,–
O=C(NCc1ccccc1OC(F)(F)F)C1CCC(=O)N(CCCN2CCOCC2)C1 (centres undefined),–,–,–,·,–,–
CC(=O)/C(C#N)=C1\NC(=O)C(Cc2ccccc2Cl)S1 (centres undefined),?,–,–,–,–,?
Cc1ccccc1Cn1nc(C)c(NC(=O)c2noc3c2CCc2ccccc2-3)c1C,21µM,–,–,–,–,13µM
CCOc1ccc(-n2nc(CO)c(C(=O)NCC(C)O)n2)cc1 (centres undefined),–,·,·,–,·,–
COc1cc2c(cc1OC)C(C)N(C(=O)c1ccc(C)o1)CC2 (centres undefined),26µM,–,–,·,–,21µM
N#C/C(=C(/O)CCl)c1nc2c(s1)CCc1ccccc1-2,11.6µM,-95.1,–,–,?,13µM
COc1ccc(/C=C/C(=O)OCC(=O)N2c3ccccc3CC2C)c(OC)c1 (centres undefined),?,–,–,·,–,18µM
COC(=O)CCCn1cc(CN2CC(N3CCN(C)CC3)CS2(=O)=O)nn1 (centres undefined),–,–,–,·,–,–
COc1cc(C(=O)NC(=S)Nc2ccccc2N2CCOCC2)cc(OC)c1OC,18µM,–,–,–,–,12µM
COCc1cc(C)n(CC(=O)Nc2ccc(Cl)cc2Cl)c(=O)c1C#N,–,–,–,–,–,–
Cc1ccc(CN2CCCn3nc(C(=O)NCC(C)c4ccccc4)cc3C2=O)cc1 (centres undefined),?,·,·,–,·,16µM
c1ccc(CCNCc2cccs2)nc1,–,–,–,·,–,–
CCCC[n+]1ccn(-c2nc3ccccc3nc2[N-]S(=O)(=O)c2ccc(Br)cc2)c1,–,–,–,–,–,–
Cc1cc(C(=O)OCC(=O)Nc2cccc(S(=O)(=O)N3CCOCC3)c2)c(C)o1,?,–,–,–,–,?
COc1ccc(OC)c(CCNC(=O)c2cnn(-c3ccccc3Cl)c2C2CCN(C(=O)OC(C)(C)C)CC2)c1,18µM,·,·,–,·,13µM
O=C(c1ccccc1Sc1ccccc1[N+](=O)[O-])N1CCCCC1,–,–,–,–,–,–
CCCc1nc(C(C)(C)O)c(C(=O)OCc2oc(=O)oc2C)n1Cc1ccc(-c2ccccc2-c2nn[nH]n2)cc1,–,·,·,–,·,?
COc1ccc(/C=N/N=C2/NC(=O)C(CC(=O)O)S2)cc1OCc1ccc(Cl)cc1Cl (centres undefined),–,–,–,71µM,–,–
Cc1ccc(CN2CCC(Oc3cccc(C(=O)N(C)CCN(C)C)c3)CC2)cc1C,?,-65.0,–,·,–,?
Cn1c(=O)cc(SCC(=O)N2CCN(c3ccccn3)CC2)c2ccccc21,?,-50,–,–,–,?
CON(C)c1nc(Oc2ccc(=O)[nH]n2)nc(N(C)C)n1,–,?,–,–,–,–
CCOc1ccc(NC(=O)Cn2nnc(-c3ccccc3F)n2)cc1,21µM,–,–,–,–,?
SMILES,TDP1 cell CPT,IL1B secr inh,Six1-Eya2 inh,TDP1 inh,CtBP-E1A blk,TDP1 cell noCPT
O=C(/C=C/c1ccc(OC(F)F)cc1)Nc1cccc(S(=O)(=O)NC2=NCCCCC2)c1,?,-81,?,–,–,?
COc1ccccc1/C=N/NC(=O)c1cccc(NC(=O)c2ccccc2Cl)c1,–,–,–,–,–,–
COc1ccccc1C1CC(c2ccccc2)Nc2ncnn21 (centres undefined),8.2µM,–,–,–,–,23µM
C/C(=N\NS(=O)(=O)c1ccc(C)c([N+](=O)[O-])c1)c1ccc2c(c1)OCO2,–,–,–,–,·,–
O=C(NC(C(=O)O)c1ccccc1)c1ccccc1 (centres undefined),–,–,–,–,–,–
COc1ccccc1N1CCN(CC(O)COCc2cccs2)CC1 (centres undefined),–,–,–,–,–,–
CCOc1ccc(-c2nnc3ccc(SCc4ccc(C(=O)OC)o4)nn23)cc1,?,–,–,–,–,15.8µM
O=C(CSc1nc2ccccc2nc1N1CCCCC1)Nc1ccc(F)cc1,–,–,–,·,–,?
COc1cccc(CNC(=O)CN(c2ccc(C(C)C)cc2)S(=O)(=O)c2c(C)n[nH]c2C)c1,16µM,·,·,–,·,23µM
COCCn1c(SCC(=O)c2ccccc2)nc2c(c1=O)SC(C)C2 (centres undefined),23µM,–,–,–,–,?
CCC(C)Nc1ncnc2c1cnn2-c1ccc(F)cc1 (centres undefined),?,·,·,–,·,?
COc1ccc(/C=C/C(=O)Nc2ccc(OC)nc2)cc1,–,?,–,–,–,?
CN(C(=O)c1ccc(NC(=O)Cc2ccc(NC(=O)C3CCCN(C(=O)CCc4ccccc4)C3)cc2)cc1)C1CCCC1 (centres undefined),23.1µM,–,–,·,–,20.6µM
CN(C)CCCN(C(=O)c1ccc(S(=O)(=O)N2CCc3ccccc32)cc1)c1nc2c(Cl)cccc2s1,?,-83,?,–,?,?
O=C(c1cccc(S(=O)(=O)NCCOc2ccccc2)c1)N1CCN(c2ncccn2)CC1,25.9µM,–,–,–,–,23.1µM
CCOC(=O)C1CCN(C(=O)C2CCN(c3nn4c(=O)cc(C)nc4s3)CC2)CC1,–,–,–,–,–,–
O=c1cc(N2CCN(c3cccc(Cl)c3)CC2)[nH]c(=O)n1C1CCCCC1,?,–,–,–,–,1.6µM
Cc1ccc(O)c(-c2[nH]ncc2C(=O)c2ccc(Br)cc2)c1,?,–,–,·,–,–
Cn1c(-c2ccccc2)cc(=O)cc1-c1ccccc1,–,–,–,·,–,–
Cc1ccc(NC(=S)NC2CC3CCCC(C2)N3Cc2cccs2)cc1 (centres undefined),?,-74,–,–,–,18µM
COC(=O)N/N=C/c1cn(Cc2ccc(Cl)cc2Cl)c2ccccc12,?,–,–,–,–,?
